This passage reports activation results from PubChem BioAssay AID731 (The Scripps Research Institute Molecular Screening Center, 2007).

Hit rate of the full screen: of about 200,000 compounds, about 520 (0.26%) were called active. The full list was thinned out, with actives kept by preference. Unmarked numbers belong to inactive results. Rule as the data show it: active = activation above about 23%; inactive = the rest.

The target in this experiment is Peroxisome proliferator-activated receptor gamma (Homo sapiens) (UniProt P37231). Kind of experiment: PPARgamma agonists recruiting SRC-3 coactivator, primary screen, biochemical (AID 731).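 Also: 0% = DMSO and 100% = reference agonist.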 The conditions noted are these: biochemical PPARgamma/SRC-3 coactivator recruitment assay; at 8 µM; stronger effect = higher value.
Chain of Peroxisome proliferator-activated receptor gamma (Homo sapiens) (P37231 whole entry, looked up): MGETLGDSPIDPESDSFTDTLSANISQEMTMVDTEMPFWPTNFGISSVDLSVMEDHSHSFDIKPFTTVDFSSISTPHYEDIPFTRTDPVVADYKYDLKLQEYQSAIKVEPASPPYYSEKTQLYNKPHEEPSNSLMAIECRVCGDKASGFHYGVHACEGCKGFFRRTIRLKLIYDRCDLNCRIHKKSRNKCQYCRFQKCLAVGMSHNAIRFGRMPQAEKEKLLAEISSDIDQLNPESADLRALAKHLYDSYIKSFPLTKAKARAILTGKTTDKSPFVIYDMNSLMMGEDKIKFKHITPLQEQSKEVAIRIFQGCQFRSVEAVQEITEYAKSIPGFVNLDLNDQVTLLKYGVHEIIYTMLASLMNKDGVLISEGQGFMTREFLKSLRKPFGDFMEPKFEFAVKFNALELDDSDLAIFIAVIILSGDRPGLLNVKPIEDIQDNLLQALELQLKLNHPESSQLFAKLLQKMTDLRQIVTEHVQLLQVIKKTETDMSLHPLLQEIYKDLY
With `CSC1=NP(=S)(SC)N(C)c2nc3n(c21)CCC3` (stereo not given), the activation was 102% (active).
The figure for `CC[N+](CC)(CC)CCCCCCCCCC[N+](CC)(CC)CC` is -1.93%.
For the molecule `CCN(CC)c1ccc([N+](=O)[O-])c2cccnc12`, the activation was 4.74%.
`CCNc1nc2[nH]c(=O)c3c(c2s1)OC(N)=C(C#N)C3c1cccs1` (stereo not given): the activation is -2.75%.
With `CCCCCCN=C(CC)c1c(O)n(CCCC)c(=O)[nH]c1=O`, the activation is -4.72%.
